High-throughput results (PubChem)
Compounds with a hit are over-represented: about 4.7% of the library has one in this group of screens.
D1 potentiator = potentiators of human D1 dopamine receptor; P21728; potentiation, % at 10 µM; actives 0.036% (n = 360,000); HEK293 TREx D1 cells, calcium flux, dopamine EC20 potentiation; in the data active = potentiation above about 30%; also: 0% is about no effect
D1 antagonist = blocks dopamine activation of the human D1 receptor; activity change, negative = inhibition, % at 10 µM; HEK293 TREx D1 cells, calcium flux, dopamine EC80; active compounds read low; actives 3.2% (n = 360,000); in the data active = activity change below about -30%; also: % is scaled to controls: 0 for no effect and ±100 for the full control effect
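Allosteric or orthosteric antagonism assessed as attenuation of the calcium response to EC80 dopamine, added 180 s after compound, in induced HEK293 Trex D1 cells loaded with no-wash calcium dye.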
TRHR PAM = allosteric enhancers of human TRH receptor | actives 0.66% (n = 360,000) | TRHR cells, fluo-8 calcium fluorescence, EC20 TRH enhancement | enhancement, % at 2 µM | P34981; in the data active = enhancement above about 30%; also: 0% is about no effect
Target sequence (P34981 whole entry, looked up): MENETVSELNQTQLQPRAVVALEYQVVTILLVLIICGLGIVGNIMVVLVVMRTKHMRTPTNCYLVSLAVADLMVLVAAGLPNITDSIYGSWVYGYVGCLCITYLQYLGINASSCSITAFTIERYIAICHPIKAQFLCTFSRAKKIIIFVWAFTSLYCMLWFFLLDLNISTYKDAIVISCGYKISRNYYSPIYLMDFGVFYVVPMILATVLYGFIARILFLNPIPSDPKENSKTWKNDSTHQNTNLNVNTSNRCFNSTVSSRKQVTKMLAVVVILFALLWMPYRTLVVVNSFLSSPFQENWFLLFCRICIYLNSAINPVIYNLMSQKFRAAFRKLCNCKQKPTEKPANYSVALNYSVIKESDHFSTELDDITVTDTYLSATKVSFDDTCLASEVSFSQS
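Enhancer read-out: after compound pinning and an initial kinetic agonist-mode read, an EC20 of TRH (10 nM final) was injected and fluo-8 calcium signal (Ex 480/Em 530) followed at 1 s/cycle for 100 cycles in TRHR-expressing cells.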
TRHR agonist = agonists of human TRH receptor | TRHR cells, calcium flux fluo-8, FDSS agonist mode | activation, % at 2 µM | actives 0.18% (n = 360,000); also: 0% is about no effect
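Steps: seed TRHR cells overnight; add fluo-8 no-wash Ca dye, RT 30 min–1.5 h; record 10 s baseline; pin-transfer compounds; monitor fluorescence 1 cycle/s for the agonist window. Calcium increases flag candidate agonists.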
D1 agonist = activates the human D1 dopamine receptor. P21728. HEK293 T-REx D1 cells, calcium flux, agonist mode. activation, % at 2 µM. actives 1% (n = 360,000). AID 504660; also: 0% is about no effect
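Inducible HEK293 T-REx D1 cells, force-coupled to calcium signalling, were plated at 4000 cells/well with tetracycline and held overnight at 30 C. After no-wash calcium dye loading, compound-evoked calcium rise over 180 s flagged agonists.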
Starred values were filed as active, the others as inactive; x = no result shown. Rule as the data show it, unless noted: active = activation above about 30%; inactive = the rest.

SMILES | D1 potentiator | D1 antagonist | TRHR PAM | TRHR agonist | D1 agonist
COc1ccccc1C(=O)N/C(=C\c1cn(S(=O)(=O)N(C)C)c2ccccc12)C(=O)NCCCn1ccnc1 | -1 | 20 | -3 | -2 | -1
COc1ccc(C)cc1NC(=O)CN(c1ccc(F)cc1)S(C)(=O)=O | 1 | 2 | 10 | -1 | -1
O=[N+]([O-])c1ccc(/C=N/NC(=S)Nc2ccccc2F)o1 | -4 | -53* | -1 | 0 | 3
Nc1nc(-c2ccccc2)c(-c2ccccc2)s1 | 0 | -7 | 1 | 0 | 0
CC1CCN(c2ccc(S(=O)(=O)N3CCC(C)CC3)cc2N)CC1 | 0 | 4 | -3 | 0 | 7
C#CCn1c(COc2ccccc2C)nc2ccccc21 | -4 | -2 | 0 | -2 | 0
COc1ccc(C(=O)c2sc(Nc3ccccc3)nc2N)cc1 | -2 | 13 | 8 | 1 | 4
Nc1c(C(=O)Nc2ccccc2Br)sc2nc(-c3cccs3)ccc12 | -1 | -9 | -4 | 2 | 8
Cc1ccc(OCC(=O)Nc2c(C)nn(-c3ccccc3)c2C)c(Br)c1 | -4 | -37* | -3 | 0 | 15
CCN(CC)c1ccc(C2C(C(=O)Nc3ccccc3C)=C(C)Nc3ncnn32)cc1 (stereo unspecified) | -1 | 7 | -2 | 0 | 2
CN(C1CCCC1)C1CCN(C(=O)CNC(=O)/C=C/c2ccccc2)CC1 | -2 | -13 | 3 | 1 | 3
COc1cc2[nH]c(=O)n(CCCCCC(=O)N3CCN(c4ccc(Cl)cc4)CC3)c(=O)c2cc1OC | -1 | 4 | -1 | 0 | 2
Cc1ccc(Cl)cc1N1CCN(C(=O)c2sc3nc4n(c(=O)c3c2C)CCC4)CC1 | -2 | 5 | 1 | 0 | -1
COc1cccc(N(CC(=O)NC2CCCCC2)C(=O)c2snc(C(N)=O)c2N)c1 | -11 | -35* | 27 | 0 | -1
COc1cc(F)ccc1CN1CCC(C(=O)Nc2ccc(Oc3ccccc3)nc2)CC1 | -3 | -7 | 3 | 1 | 47*
O=C(NCc1ccc2c(c1)OCO2)c1ccc(CS(=O)(=O)Cc2cccc(Cl)c2)o1 | -7 | -25 | -2 | 1 | 12
COc1ccc(N2CC(C(=O)Nc3c4c(nn3-c3ccccc3)CS(=O)(=O)C4)CC2=O)cc1 (stereo unspecified) | -7 | -52* | -3 | 0 | 1
Cc1ccc2c(C(=O)CN3CCSCC3)c(C)[nH]c2c1 | 0 | -44* | -5 | 0 | 2
Cn1c(NC(=O)c2cc(Br)ccc2Cl)cc(=O)n(C)c1=O | -6 | 9 | 2 | 0 | 33*
CCN1C(=O)C(O)(CC(=O)c2c(C)coc2C)c2ccccc21 (stereo unspecified) | -1 | -45* | -3 | 0 | 0
O=C(Nc1ccc(Cl)c(Cl)c1)c1cccc(S(=O)(=O)NCc2cccnc2)c1 | -4 | -31* | -5 | 0 | 9
CNC(=O)C1CCC(Cn2c(=O)c3sccc3n(Cc3ccc(F)cc3)c2=O)CC1 (stereo unspecified) | -5 | -3 | 3 | 0 | 3
